The text below walks through data of PubChem BioAssay AID463195 (Sanford-Burnham Center for Chemical Genomics, 2010).

Each structure is given as a SMILES string. The whole screen tested about 330,000 compounds, of which about 4,600 (1.4%) were called active. The entries come from a sample that favours actives as a whole. Values without a mark were called inactive.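 How the source made its calls: active means inhibition of 40% or more at the single tested concentration; inactive means the rest.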

The assay can be described thus: growth inhibitors of isogenic TIM10 control yeast, primary screen, counter-screen for tim10-1 yeast inhibitor project, luminescence, uHTS (AID 463195).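 Further: wild-type TIM10 isogenic control strain grown at permissive 25 °C; 0% = DMSO yeast wells and 100% = minimal medium wells without yeast.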 The note with it: S. cerevisiae TIM10 strain growth, BacTiter-Glo luminescence, 24 h; at 10 µM; active compounds read high. Background: The purpose of a counterscreen is to sort out artefacts and off-target activity.
For orientation: inhibition means the change of the read-out against control, counted positive when it falls. On to `NS(=O)(=O)c1ccc(N=Nc2c(O)[nH]c3ccc(Br)cc23)cc1`, for which the inhibition was -10.2%.
As for `Cc1cc(Cl)ccc1OCc1nc(-c2ccncc2)no1`, the figure is -5.93%.
The same measure for `Cc1cccc(C)c1NC(=O)CSc1nnc(-c2ccccc2)n1Cc1ccc2c(c1)OCO2`: -0.243%; for `CCCc1nc2c(c(=O)c3ccccc3n2C)c(=O)n1C1CCCCCC1`: 49.4% (active); for `CC1(C)CC(CCC(=O)Nc2ccccc2Cl)C(=O)O1` (configuration not stated): 1.62%.
For the molecule `O=C(NCCN1C(=O)S/C(=C\c2cccnc2)C1=O)c1cccc(OC(F)F)c1`, the inhibition was 43.2% (active).
Regarding `COc1cccc(NC(=O)CN(C)C(=O)/C=C/c2cn(-c3ccccc3)nc2-c2cccs2)c1`, the inhibition was -5.41%.
The same measure for `c1ccc(-c2nccc(-c3ccc(-n4cnc5ccccc54)cc3)n2)nc1`: 46% (active); for `CCOC(=O)CSc1nc(N2CCOCC2)c2c(c1C#N)CC(C(C)C)OC2` (configuration not stated): 20%; for `O=C(COC(=O)Cc1ccc([N+](=O)[O-])cc1)NC1CCCCCC1`: 11.9%.
The same measure for `Cn1cc(CCC(=O)NC2CC2)c2ccccc21`: 4.31%; for `COC(=O)c1sccc1NS(=O)(=O)c1ccc(F)cc1F`: 48.3% (active).
Take `c1ccc2c(c1)CSc1sccc1C2=C1CCNCC1`: the inhibition is 1.38%.
As for `O=c1[nH]cnc2c1c(-c1ccccc1)cn2-c1ccc(F)cc1`, the figure is 42.6% (active); as for `Cc1ccc(C2=N/C(=C\c3ccc(OS(=O)(=O)c4ccc(C)cc4)cc3)C(=O)O2)cc1`, -5.54%.
The same measure for `COc1ccc(C(=O)NC(C)c2nccs2)cc1OC1CCN(C(C)C)CC1` (configuration not stated): -15%; for `Cc1ccc(C(=O)O/N=C(\N)c2ccccn2)cc1Cl`: 28.2%.
The same measure for `Cc1noc(C)c1S(=O)(=O)Nc1ccc(C(=O)N2CCN(c3ccc(F)cc3)CC2)cc1`: 3.71%; for `COC(=O)c1c(NC(=O)CN2CCN(S(=O)(=O)c3ccccc3[N+](=O)[O-])CC2)sc2c1CCC(C)C2` (configuration not stated): 14.5%; for `COC(=O)c1onc(-c2c(OC)cc(OC)cc2OC)c1C(=O)OC`: 6.8%.
Regarding `CCOC(=O)CNC(=O)CSc1ccc2nnc(-c3cccnc3)n2n1`, the inhibition was -17.7%.
As for `CCC(C)(C)n1nnnc1C(c1cccs1)N1CCN(c2nc3ccccc3s2)CC1` (configuration not stated), the figure is 37.8%; as for `C=CCNC(=O)c1ccc2c3n(nc2c1)-c1ccc(C)cc1CO3`, 47% (active).
With `CCc1ccc(S(=O)(=O)Nc2cc3c(cc2N2CCCCC2)n(C)c(=O)c(=O)n3C)cc1`, the inhibition was 18%.
As for `Cc1cc(N/N=C\c2ccc(Br)cc2)nc(-n2nc(C)cc2C)n1`, the figure is 28.7%; as for `CCOC(=O)N/N=C/c1cn(Cc2ccccc2Cl)c2ccccc12`, 22%.
Turning to `CC(C(=O)Nc1ccc(F)c(F)c1F)N1CCCCCC1` (configuration not stated), the inhibition was -12.6%.
